In article PMC7862700, “An all-to-all approach to the identification of sequence-specific readers for epigenetic DNA modifications on cytosine” one finds binding signal data, which are given here for 1 sequence.

Common to all, as to test: DAPPL (digital affinity profiling via proximity ligation, sequencing); 10 mM Tris-HCl pH 7.5, 50 mM NaCl, 1 mM DTT, 4% glycerol, room temperature, 30 min; GST-TFs on glutathione beads, 16-mer random dsDNA library, 0.1% formaldehyde crosslink after washing; high values mean tight binding
Common to all, as to conditions: protein: recombinant; tags: N-terminal GST; dsDNA, one strand shown

One assay deals with T1, ELK1 (Homo sapiens, UniProt P19419 1-428).
T1 sequence: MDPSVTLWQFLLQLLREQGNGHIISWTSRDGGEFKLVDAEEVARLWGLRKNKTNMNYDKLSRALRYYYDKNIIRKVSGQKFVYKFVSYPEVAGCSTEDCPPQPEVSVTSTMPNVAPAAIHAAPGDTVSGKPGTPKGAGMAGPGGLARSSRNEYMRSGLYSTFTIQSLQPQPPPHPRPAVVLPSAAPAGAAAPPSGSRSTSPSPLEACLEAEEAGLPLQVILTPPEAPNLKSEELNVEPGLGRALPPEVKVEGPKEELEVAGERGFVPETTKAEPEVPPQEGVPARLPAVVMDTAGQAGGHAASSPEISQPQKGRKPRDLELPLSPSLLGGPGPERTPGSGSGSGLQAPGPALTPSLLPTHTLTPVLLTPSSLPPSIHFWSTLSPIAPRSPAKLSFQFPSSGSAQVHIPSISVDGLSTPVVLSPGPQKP
The gist of the method:
(§1)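 Sequencing on an Illumina NextSeq500 followed washing, crosslinking with 0.1% formaldehyde, proximity ligation (BsaI/T4 ligase, 1 h, 37 °C) and PCR amplification of pools that had been incubated for 30 min at room temperature with 200 nmole of a random double-stranded 16-mer DNA library in Tris/NaCl/DTT/glycerol buffer. Each pool held DNA-barcoded human transcription factors, expressed in yeast as GST fusions and captured on glutathione beads, plus a tag-only sample. Binding signal is a hexamer's read frequency for a factor divided by its frequency in the tag-only sample.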

A further assay concerns the target T2, GABPA (Homo sapiens, UniProt Q06546 1-454).
T2 sequence: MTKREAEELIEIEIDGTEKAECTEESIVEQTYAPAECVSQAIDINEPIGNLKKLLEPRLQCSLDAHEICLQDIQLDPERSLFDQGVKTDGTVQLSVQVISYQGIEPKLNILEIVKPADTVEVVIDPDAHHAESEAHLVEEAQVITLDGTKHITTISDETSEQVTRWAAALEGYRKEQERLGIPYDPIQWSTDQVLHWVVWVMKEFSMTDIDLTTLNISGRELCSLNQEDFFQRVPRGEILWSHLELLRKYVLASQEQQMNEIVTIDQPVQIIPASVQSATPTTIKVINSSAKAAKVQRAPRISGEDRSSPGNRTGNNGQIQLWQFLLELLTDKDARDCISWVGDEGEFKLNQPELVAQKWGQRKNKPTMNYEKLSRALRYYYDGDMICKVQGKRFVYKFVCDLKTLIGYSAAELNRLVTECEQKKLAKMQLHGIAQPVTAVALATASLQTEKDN
An outline of the steps: as §1

The target of another assay is T3, ERG (Homo sapiens, UniProt P11308 1-479).
T3 sequence: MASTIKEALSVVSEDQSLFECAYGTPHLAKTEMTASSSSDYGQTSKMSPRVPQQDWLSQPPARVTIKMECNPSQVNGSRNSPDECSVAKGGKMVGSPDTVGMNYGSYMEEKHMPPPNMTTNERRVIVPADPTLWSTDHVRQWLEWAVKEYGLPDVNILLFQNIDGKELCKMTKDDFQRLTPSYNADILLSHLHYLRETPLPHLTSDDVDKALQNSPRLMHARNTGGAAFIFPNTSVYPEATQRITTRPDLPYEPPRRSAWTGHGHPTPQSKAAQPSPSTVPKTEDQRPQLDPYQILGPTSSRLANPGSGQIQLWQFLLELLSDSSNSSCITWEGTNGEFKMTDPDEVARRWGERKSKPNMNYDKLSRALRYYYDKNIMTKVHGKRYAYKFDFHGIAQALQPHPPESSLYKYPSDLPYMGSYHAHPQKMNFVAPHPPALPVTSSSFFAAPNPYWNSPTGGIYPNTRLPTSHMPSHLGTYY
An outline of the steps: as §1

The target of the next assay is ELF1 (Homo sapiens, UniProt P32519 1-619). The gist of the method:
as §1

Another assay addresses T4, EHF (Homo sapiens, UniProt Q9NZC4 1-300).
T4 sequence: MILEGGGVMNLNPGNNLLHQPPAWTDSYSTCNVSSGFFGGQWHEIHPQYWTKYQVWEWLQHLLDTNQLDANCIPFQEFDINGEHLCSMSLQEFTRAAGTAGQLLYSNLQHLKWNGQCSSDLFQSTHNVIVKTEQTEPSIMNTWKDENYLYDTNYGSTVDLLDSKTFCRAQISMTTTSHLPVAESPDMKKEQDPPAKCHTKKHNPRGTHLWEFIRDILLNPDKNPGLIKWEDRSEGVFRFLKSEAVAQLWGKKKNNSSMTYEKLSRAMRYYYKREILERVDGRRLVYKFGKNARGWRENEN
An outline of the steps:
as §1

In the next assay the target is SPIB (Homo sapiens, UniProt Q01892 1-262). The gist of the method:
as §1

In a further assay the target is T5, ELK3 (Homo sapiens, UniProt P41970 1-407).
T5 sequence: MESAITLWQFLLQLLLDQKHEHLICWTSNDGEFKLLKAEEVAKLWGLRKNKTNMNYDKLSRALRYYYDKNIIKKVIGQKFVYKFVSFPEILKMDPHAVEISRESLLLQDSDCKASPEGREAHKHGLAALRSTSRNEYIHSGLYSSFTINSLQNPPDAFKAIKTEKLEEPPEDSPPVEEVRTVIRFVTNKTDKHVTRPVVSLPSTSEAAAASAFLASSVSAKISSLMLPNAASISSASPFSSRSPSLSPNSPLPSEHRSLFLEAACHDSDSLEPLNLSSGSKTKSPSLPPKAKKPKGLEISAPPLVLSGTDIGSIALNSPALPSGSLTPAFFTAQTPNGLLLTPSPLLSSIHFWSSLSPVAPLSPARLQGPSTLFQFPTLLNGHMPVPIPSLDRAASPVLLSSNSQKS
The gist of the method:
as §1

In another assay the target is ETV5 (Homo sapiens, UniProt P41161 1-510). The gist of the method: as §1
Chain of ETV5 (P41161 whole entry): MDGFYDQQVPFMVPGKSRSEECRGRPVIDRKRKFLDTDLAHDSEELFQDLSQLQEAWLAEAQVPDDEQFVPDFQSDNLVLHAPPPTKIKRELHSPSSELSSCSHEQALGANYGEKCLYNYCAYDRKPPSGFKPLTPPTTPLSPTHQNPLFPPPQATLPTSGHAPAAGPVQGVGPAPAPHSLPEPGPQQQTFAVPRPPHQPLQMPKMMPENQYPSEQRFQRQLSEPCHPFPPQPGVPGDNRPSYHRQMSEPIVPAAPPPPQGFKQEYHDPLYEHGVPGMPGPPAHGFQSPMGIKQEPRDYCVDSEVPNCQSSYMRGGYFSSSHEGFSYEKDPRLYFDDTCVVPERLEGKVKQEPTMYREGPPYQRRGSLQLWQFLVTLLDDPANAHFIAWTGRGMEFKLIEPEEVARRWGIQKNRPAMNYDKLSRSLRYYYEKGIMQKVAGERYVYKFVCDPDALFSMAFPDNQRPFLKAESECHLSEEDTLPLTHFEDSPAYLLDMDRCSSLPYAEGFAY
For the next assay, the target named is T6, SPIC (Homo sapiens, UniProt Q8N5J4 1-248).
T6 sequence: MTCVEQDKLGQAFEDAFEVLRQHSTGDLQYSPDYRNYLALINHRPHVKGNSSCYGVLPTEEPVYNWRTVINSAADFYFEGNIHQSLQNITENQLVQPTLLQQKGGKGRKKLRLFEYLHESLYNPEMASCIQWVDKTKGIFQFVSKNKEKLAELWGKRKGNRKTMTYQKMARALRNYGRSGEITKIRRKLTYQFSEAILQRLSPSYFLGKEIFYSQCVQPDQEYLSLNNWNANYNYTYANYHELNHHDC
The gist of the method: as §1

The target of the next assay is T7, ELF3 (Homo sapiens, UniProt P78545 1-371).
T7 sequence: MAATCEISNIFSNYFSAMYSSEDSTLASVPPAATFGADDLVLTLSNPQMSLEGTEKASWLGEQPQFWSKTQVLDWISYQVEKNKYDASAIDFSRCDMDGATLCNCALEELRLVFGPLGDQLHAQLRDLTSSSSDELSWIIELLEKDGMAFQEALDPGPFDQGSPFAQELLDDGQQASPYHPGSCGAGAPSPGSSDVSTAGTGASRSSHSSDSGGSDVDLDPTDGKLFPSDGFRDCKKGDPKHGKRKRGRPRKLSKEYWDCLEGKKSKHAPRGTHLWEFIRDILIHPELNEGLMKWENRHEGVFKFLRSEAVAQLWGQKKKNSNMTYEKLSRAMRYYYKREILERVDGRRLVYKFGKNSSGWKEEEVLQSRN
The gist of the method:
as §1

A further assay addresses ETV1 (Homo sapiens, UniProt P50549 1-477). An outline of the steps:
as §1

The target of another assay is T8, ERF (Homo sapiens, UniProt P50548 1-548).
T8 sequence: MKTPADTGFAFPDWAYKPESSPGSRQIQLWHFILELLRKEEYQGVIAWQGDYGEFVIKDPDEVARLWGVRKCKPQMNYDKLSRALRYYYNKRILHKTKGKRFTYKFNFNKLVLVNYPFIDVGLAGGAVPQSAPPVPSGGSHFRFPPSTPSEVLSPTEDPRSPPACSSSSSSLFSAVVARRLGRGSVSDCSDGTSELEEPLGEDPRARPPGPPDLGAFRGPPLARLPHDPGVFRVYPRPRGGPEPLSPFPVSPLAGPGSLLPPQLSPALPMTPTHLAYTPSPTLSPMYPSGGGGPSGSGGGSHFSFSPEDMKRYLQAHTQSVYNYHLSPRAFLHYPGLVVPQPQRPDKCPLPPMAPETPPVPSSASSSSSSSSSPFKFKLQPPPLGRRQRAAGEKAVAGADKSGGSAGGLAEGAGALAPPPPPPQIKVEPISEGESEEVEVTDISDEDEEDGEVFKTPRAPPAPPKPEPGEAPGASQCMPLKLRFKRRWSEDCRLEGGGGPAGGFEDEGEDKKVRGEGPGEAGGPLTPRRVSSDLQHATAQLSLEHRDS
The gist of the method:
as §1

Another assay has as its target T9, ETV3L (Homo sapiens, UniProt Q6ZN32 1-361).
T9 sequence: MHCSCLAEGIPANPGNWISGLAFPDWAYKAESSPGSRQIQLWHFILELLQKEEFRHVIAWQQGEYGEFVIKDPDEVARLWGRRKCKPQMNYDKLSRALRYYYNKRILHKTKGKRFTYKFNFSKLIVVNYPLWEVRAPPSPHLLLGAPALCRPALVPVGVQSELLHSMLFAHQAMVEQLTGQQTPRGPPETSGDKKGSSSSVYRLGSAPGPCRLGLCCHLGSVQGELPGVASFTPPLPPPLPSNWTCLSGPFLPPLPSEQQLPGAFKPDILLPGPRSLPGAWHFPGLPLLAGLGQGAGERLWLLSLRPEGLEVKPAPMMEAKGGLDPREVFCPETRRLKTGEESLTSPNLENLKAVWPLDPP
The gist of the method: as §1

For the next assay, the target named is T10, ETS2 (Homo sapiens, UniProt P15036 1-469).
T10 sequence: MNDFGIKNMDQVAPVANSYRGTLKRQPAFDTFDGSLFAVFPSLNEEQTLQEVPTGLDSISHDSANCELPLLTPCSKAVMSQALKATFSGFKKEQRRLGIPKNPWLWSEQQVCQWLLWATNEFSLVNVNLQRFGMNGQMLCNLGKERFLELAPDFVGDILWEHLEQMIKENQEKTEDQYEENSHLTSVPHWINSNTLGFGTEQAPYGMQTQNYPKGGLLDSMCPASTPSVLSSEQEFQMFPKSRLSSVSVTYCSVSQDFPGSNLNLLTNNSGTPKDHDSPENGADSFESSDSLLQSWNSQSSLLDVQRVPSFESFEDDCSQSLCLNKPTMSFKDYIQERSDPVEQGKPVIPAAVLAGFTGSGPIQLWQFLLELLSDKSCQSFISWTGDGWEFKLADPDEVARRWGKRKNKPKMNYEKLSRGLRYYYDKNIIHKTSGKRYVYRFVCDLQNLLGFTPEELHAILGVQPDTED
An outline of the steps: as §1

Another assay has as its target T11, SPDEF (Homo sapiens, UniProt O95238 1-335).
T11 sequence: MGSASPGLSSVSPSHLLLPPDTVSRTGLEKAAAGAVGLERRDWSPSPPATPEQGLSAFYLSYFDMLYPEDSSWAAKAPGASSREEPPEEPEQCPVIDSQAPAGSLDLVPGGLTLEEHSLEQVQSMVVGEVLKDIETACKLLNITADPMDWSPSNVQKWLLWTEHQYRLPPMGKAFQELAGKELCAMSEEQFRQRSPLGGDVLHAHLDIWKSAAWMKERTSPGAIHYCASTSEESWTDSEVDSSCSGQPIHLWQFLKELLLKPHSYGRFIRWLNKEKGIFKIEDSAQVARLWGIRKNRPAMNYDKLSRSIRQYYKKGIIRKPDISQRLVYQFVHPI
An outline of the steps:
as §1

A further assay has as its target T12, ETV3 (Homo sapiens, UniProt P41162-2 1-143).
T12 sequence: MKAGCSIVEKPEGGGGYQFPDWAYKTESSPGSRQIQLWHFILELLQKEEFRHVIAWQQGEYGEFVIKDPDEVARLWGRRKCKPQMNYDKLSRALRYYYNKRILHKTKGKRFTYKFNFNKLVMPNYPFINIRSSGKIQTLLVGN
An outline of the steps: as §1

Another assay has as its target ETV6 (Homo sapiens, UniProt P41212 1-452). An outline of the steps: as §1

Chain of ELF1 (P32519 whole entry): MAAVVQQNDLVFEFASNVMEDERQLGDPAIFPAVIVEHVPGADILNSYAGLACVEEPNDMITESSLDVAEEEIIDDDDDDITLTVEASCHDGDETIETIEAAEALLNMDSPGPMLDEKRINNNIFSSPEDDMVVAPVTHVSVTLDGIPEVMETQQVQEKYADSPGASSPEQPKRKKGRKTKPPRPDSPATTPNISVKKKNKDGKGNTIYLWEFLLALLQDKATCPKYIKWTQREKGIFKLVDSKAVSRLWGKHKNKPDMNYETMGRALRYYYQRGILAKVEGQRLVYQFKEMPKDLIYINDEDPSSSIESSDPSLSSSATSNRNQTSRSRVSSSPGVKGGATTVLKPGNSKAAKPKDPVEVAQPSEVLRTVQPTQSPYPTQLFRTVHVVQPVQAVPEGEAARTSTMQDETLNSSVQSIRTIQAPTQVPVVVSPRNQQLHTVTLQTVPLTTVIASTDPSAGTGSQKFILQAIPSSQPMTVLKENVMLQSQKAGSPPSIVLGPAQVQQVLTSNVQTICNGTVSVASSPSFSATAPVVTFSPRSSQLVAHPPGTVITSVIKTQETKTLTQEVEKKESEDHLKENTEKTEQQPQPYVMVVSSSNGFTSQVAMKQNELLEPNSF
Chain of ETV1 (P50549 whole entry): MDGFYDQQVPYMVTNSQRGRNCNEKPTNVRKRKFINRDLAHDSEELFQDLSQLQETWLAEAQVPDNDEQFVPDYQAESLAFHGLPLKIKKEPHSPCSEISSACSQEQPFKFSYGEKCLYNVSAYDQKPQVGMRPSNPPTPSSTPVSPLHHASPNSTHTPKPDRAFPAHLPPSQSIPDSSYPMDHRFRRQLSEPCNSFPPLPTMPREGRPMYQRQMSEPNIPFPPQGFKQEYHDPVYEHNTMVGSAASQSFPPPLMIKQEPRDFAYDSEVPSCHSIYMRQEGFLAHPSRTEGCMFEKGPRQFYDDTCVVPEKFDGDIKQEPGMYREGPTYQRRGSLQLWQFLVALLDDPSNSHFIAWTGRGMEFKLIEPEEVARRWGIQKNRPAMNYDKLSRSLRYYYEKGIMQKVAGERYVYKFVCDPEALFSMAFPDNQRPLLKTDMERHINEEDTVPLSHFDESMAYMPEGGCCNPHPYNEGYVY
Chain of SPIB (Q01892 whole entry): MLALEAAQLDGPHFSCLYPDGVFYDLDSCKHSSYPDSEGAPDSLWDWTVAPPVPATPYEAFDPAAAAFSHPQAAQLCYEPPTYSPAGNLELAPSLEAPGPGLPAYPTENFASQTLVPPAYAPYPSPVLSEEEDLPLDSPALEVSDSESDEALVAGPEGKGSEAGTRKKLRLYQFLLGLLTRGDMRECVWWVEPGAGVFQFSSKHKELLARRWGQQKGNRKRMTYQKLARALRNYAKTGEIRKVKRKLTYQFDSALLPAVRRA
Chain of ETV6 (P41212 whole entry): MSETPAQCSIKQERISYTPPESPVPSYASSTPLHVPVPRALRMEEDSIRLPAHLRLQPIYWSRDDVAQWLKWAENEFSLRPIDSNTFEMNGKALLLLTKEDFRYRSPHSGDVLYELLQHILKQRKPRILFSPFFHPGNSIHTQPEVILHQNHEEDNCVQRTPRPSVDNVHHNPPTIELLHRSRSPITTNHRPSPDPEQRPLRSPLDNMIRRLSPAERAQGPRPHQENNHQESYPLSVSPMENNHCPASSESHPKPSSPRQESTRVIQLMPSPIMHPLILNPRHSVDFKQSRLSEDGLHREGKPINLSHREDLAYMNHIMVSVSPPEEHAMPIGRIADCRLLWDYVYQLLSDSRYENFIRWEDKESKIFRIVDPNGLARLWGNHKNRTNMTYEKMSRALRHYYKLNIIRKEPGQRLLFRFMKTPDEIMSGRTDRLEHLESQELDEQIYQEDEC

AACGCA: the binding signal with ELK1 was 1.03 fold enrichment (6-mer frequency, TF over GST control); in the assay with GABPA, 1.06 fold enrichment (6-mer frequency, TF over GST control); with ERG, 1.13 fold enrichment (6-mer frequency, TF over GST control); in the assay with ELF1 it was 1.06 fold enrichment (6-mer frequency, TF over GST control); with EHF it was 1.04 fold enrichment (6-mer frequency, TF over GST control); with SPIB, 1.04 fold enrichment (6-mer frequency, TF over GST control). For the same sequence, the binding signal was 1.06 fold enrichment (6-mer frequency, TF over GST control) in the assay with ELK3; 1.09 fold enrichment (6-mer frequency, TF over GST control) with ETV5; 1.02 fold enrichment (6-mer frequency, TF over GST control) with SPIC; 1.03 fold enrichment (6-mer frequency, TF over GST control) in the assay with ELF3; 1.09 fold enrichment (6-mer frequency, TF over GST control) with ETV1; 1.16 fold enrichment (6-mer frequency, TF over GST control) with ERF. Further, the binding signal in the assay with ETV3L is 1.03 fold enrichment (6-mer frequency, TF over GST control); with ETS2 it was 1.1 fold enrichment (6-mer frequency, TF over GST control); with SPDEF, 1.05 fold enrichment (6-mer frequency, TF over GST control); in the assay with ETV3, 1.03 fold enrichment (6-mer frequency, TF over GST control); with ETV6, 1.06 fold enrichment (6-mer frequency, TF over GST control).
